The target of this experiment is furin, P09958. Nature of the experiment: furin cleavage Z-score vs untreated control; higher = more cleavage, active = 3.5 or more, inactive = 1 or less, 8 variable residues between constant flanks. An outline of the steps: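 Peptides 8 residues long, fused to a cDNA oligonucleotide, were fixed to magnetic beads by the N-terminus and exposed to purified furin. The 0.01 ml reactions contained 50 mM HEPES pH 7.5 with CaCl2 and NaCl at 1:10 enzyme:substrate and ran 7.5, 15 or 30 min. For the cleavage Z-score, log counts of sequenced released DNA were compared with furin-free reactions, lowess-adjusted and scaled by median absolute deviation.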
Sequence of furin, P09958 (P09958 whole entry, the tested form may be a part): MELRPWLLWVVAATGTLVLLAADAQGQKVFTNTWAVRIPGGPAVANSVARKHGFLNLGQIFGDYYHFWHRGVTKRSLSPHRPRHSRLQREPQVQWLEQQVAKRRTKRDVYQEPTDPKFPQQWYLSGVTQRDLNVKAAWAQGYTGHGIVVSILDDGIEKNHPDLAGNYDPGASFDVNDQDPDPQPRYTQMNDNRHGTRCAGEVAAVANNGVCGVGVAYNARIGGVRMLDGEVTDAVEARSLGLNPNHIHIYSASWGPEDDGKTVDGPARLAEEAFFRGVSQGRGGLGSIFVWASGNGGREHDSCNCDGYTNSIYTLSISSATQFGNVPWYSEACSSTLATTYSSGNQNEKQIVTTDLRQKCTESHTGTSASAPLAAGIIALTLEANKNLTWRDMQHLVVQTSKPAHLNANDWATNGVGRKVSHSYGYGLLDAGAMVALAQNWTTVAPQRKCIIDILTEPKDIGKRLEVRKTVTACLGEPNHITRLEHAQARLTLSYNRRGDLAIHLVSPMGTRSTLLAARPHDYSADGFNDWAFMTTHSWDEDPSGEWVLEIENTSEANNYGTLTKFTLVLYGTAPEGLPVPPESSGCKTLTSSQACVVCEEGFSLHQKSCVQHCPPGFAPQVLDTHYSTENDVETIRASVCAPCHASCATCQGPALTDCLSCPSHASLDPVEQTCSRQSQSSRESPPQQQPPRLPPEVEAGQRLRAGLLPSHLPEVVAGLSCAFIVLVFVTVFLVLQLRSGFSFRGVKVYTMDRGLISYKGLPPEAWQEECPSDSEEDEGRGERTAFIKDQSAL

This is one part of the list. No count for the full screen is at hand.

With CARRPRHAEQAGNASASA [FS-2781], the “furin cleavage Z-score” value was 4.69 (active) (7.5 min), 5.7 (active) (15 min) and 4 (active) (30 min).
For the sequence CARRPRDDDSAGNASASA [FS-3057], the “furin cleavage Z-score” value reads like this: (7.5 min) -0.221 (inactive); (15 min) -0.299 (inactive); (30 min) -1.38 (inactive).
The corresponding values for CARSRRLAEQAGNASASA [FS-1933] are 0.188 (inactive), 2.91 and 3.14.
The matching figures for CARRPRGTMQAGNASASA [FS-1920]: 4.44 (active), 4.25 (active) and 6.42 (active).
For the sequence CARRPRLSDRAGNASASA [FS-3059], the “furin cleavage Z-score” value runs as follows: (7.5 min) -0.769 (inactive); (15 min) -0.45 (inactive); (30 min) -0.545 (inactive).
The corresponding values for CAEEMEECSQAGNASASA [HC1792] are 0.0451 (inactive), -0.543 (inactive) and -0.411 (inactive).
The matching figures for CASTKVPAAYAGNASASA [HC779]: -0.328 (inactive), -0.544 (inactive) and 0.327 (inactive).
The corresponding values for CAPGALVVGVAGNASASA [HC1105] are -0.0947 (inactive), 0.679 (inactive) and -0.0726 (inactive).
As to CARKAREVCDAGNASASA [FS-1900], the “furin cleavage Z-score” value was 5.27 (active) (7.5 min), 5.4 (active) (15 min) and 4.27 (active) (30 min).
As to CARKYREVFCAGNASASA [FS-2041], the “furin cleavage Z-score” value is, setting by setting: (7.5 min) 0.9 (inactive); (15 min) 2.75; (30 min) 2.7.
The matching figures for CARKYRSHHDAGNASASA [FS-2428]: 1.45, 4.06 (active) and 3.48.
The corresponding values for CARKYRSNKGAGNASASA [FS-2703] are 0.0213 (inactive), 0.138 (inactive) and 1.58.
As to CARKARFIHDAGNASASA [FS-2421], the “furin cleavage Z-score” value reads like this: (7.5 min) 2.71; (15 min) 4.77 (active); (30 min) 7.1 (active).
CARKYRFHGGAGNASASA [FS-1734]: the “furin cleavage Z-score” value runs as follows: (7.5 min) 0.847 (inactive); (15 min) -1.27 (inactive); (30 min) -0.103 (inactive).
The corresponding values for CADSTVTESDAGNASASA [HC1483] are -0.354 (inactive), 0.495 (inactive) and 0.157 (inactive).
The corresponding values for CARKARFGSEAGNASASA [FS-2958] are 0.624 (inactive), 0.0236 (inactive) and 1.04.
For the sequence CASTPCSADLAGNASASA [HC2551], the “furin cleavage Z-score” value is, setting by setting: (7.5 min) 1.45; (15 min) 0.00667 (inactive); (30 min) 2.02.
The corresponding values for CANYTFALWRAGNASASA [HC1199] are -0.0905 (inactive), -0.132 (inactive) and 1.34.
The corresponding values for CAAGVDAETHAGNASASA [HC350] are -0.719 (inactive), -1.77 (inactive) and -1.18 (inactive).
The corresponding values for CAEVKTSTWVAGNASASA [HC2194] are 0.637 (inactive), -0.239 (inactive) and -1.95 (inactive).
Turning to CAKDSRLSRDAGNASASA [FS-1017], the “furin cleavage Z-score” value is -0.904 (inactive) (7.5 min), 0.551 (inactive) (15 min) and 0.282 (inactive) (30 min).
The corresponding values for CAVKAAASKVAGNASASA [HC1406] are -0.468 (inactive), 1.05 and -0.785 (inactive).
As for CATLSRKSRDAGNASASA [FS-1173], the “furin cleavage Z-score” value was 10.1 (active) (7.5 min), 11.3 (active) (15 min) and 6.95 (active) (30 min).
In the case of CAVKARIKRMAGNASASA [FS-310], the “furin cleavage Z-score” value was 8.88 (active) (7.5 min), 10.6 (active) (15 min) and 7.99 (active) (30 min).
With CATLSRKKRAAGNASASA [FS-567], the “furin cleavage Z-score” value was 9.09 (active) (7.5 min), 8.88 (active) (15 min) and 6.75 (active) (30 min).
The matching figures for CANNSREKKAAGNASASA [FS-1378]: -0.625 (inactive), -0.493 (inactive) and -0.698 (inactive).
The corresponding values for CADIPRYKRMAGNASASA [FS-1189] are 6.09 (active), 5.32 (active) and 5.91 (active).
The corresponding values for CAMKARPEKSAGNASASA [FS-1139] are 0.00638 (inactive), -0.792 (inactive) and -2.08 (inactive).
With CAKLEVVTSTAGNASASA [HC2274], the “furin cleavage Z-score” value is 0.95 (inactive) (7.5 min), 0.175 (inactive) (15 min) and -1.42 (inactive) (30 min).
In the case of CATNRRKKRAAGNASASA [FS-1174], the “furin cleavage Z-score” value by setting is: (7.5 min) 8.44 (active); (15 min) 7.81 (active); (30 min) 8.15 (active).
The matching figures for CAIISKKKRMAGNASASA [FS-908]: 0.592 (inactive), -0.299 (inactive) and 1.14.
The matching figures for CATNRRPQDVAGNASASA [HC168]: -1.65 (inactive), -1.52 (inactive) and 0.59 (inactive).
CAVISRKKRMAGNASASA [FS-888]: the “furin cleavage Z-score” value (7.5 min) is 8.47 (active), the “furin cleavage Z-score” value (15 min) is 11.4 (active) and the “furin cleavage Z-score” value (30 min) is 8.35 (active).
The matching figures for CAGHITGHRMAGNASASA [HC316]: 0.56 (inactive), -0.81 (inactive) and -0.0561 (inactive).
The corresponding values for CAADLMGYIPAGNASASA [HC226] are -1.64 (inactive), -1.67 (inactive) and 0.444 (inactive).
For the sequence CALKKRGILSAGNASASA [FS-2409], the “furin cleavage Z-score” value by setting is: (7.5 min) -1.13 (inactive); (15 min) -2.56 (inactive); (30 min) 0.734 (inactive).
The matching figures for CALKWRFDRSAGNASASA [FS-1640]: 3.41, 4.74 (active) and 4.58 (active).
The corresponding values for CARQGRFDRSAGNASASA [FS-190] are 4.75 (active), 6.18 (active) and 4.85 (active).
Regarding CARQGRSHHLAGNASASA [FS-2167], the “furin cleavage Z-score” value reads like this: (7.5 min) 0.537 (inactive); (15 min) 1.01; (30 min) 2.02.
The corresponding values for CAWKDLLEDNAGNASASA [HC1432] are 0.826 (inactive), 1.39 and -0.792 (inactive).
The corresponding values for CAILSSLTVTAGNASASA [HC1134] are -0.227 (inactive), -0.375 (inactive) and -0.271 (inactive).
The corresponding values for CAIGGAGNNTAGNASASA [HC446] are 0.332 (inactive), -0.689 (inactive) and 0.317 (inactive).
As for CAGSSSTSGIAGNASASA [HC1337], the “furin cleavage Z-score” value by setting is: (7.5 min) 0.384 (inactive); (15 min) 0.604 (inactive); (30 min) -0.961 (inactive).
